Structures are written as SMILES. Several values for one entry are separate records, joined by “and”; a condition that tells them apart may be missing. Identical values can stand only once. Compounds without any hit were thinned out: in the full panel of roughly 83,000, 20% have a hit.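 Testing used 96-well plates and a 48-hour single-concentration exposure. Example: -40 means 40% of the starting cells died.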 Activity calls are given as the source filed them.

40 compounds from PubChem BioAssay (NCI) can be followed below.

The test deals with MDA-MB-468 breast. Description: NCI-60 one-dose screen, 48 h (100 = growth as untreated, 0 = no growth, -100 = all killed). The note with it: 10 µM unless noted. As to the method:
Growth inhibition of the MDA-MB-468 human Breast tumor cell line is measured as a screen for anti-cancer activity. Cells are grown in 96 well plates and exposed to the test compound for 48 hours. Compounds are tested at a single concentration, which is 10^-5 M for most compounds. The reported endpoint is percent growth (GI% or GIPRCNT), where numbers from 0 - 100% represent growth inhibition, and numbers from -100% - 0 represent cell death. For example, a value of 40 represents 60% growth inhibition. A value of 0 means no net growth occurred over the course of the experiment. A value of -40 indicates 40% of cells at the beginning of the experiment died by the end of the experiment. A value of -100 means all cells are dead at the end of the experiment.
NCI-60 Human Tumor Cell Lines Screen was performed using the standard one-dose NCI protocol, which is described in more detail at https://dtp.cancer.gov/discovery_development/nci-60/default.htm.
Compounds with GIPRCNT values below 10 were considered active. Activity score was based on GIPRCNT using the following formula: […]
Score is 0 for GIPRCNT values of 100 or above, 50 for GIPRCNT values of 0, and 100 for GIPRCNT values of -100.
Turning to `CCCCC[C@@H]1C/C=C(\C)[C@@H](O)C(C)(C)C(=O)[C@@H](C)/C=C(\C)[C@@H]2C[C@H](O)C[C@](O)(CC(=O)O1)O2`, the growth was -21.2% (active).
For `O=C(c1ccc(Cl)cc1)C1[C@H](c2ccccc2Cl)[C@@H](c2ccccc2)NC12C(=O)Nc1ccc(Cl)cc12` (stereo not given in full), the growth was -52.5% (active).
In the case of `CN1CCc2c(sc3ncnc(N/N=C/c4cccc(Cl)c4Cl)c23)C1` it was 33.2% (inactive); in that of `O=C1Nc2cc(-c3ccc(NS(=O)(=O)c4ccc(C(F)(F)F)cc4)cc3)ccc2/C1=C/c1ccc[nH]1`, -26.2% (active); in that of `NS(=O)(=O)c1ccc(N2N=C(c3ccc(NC(=O)Nc4ccccc4)cc3)CC2c2ccc(Br)cc2)cc1` (stereo not given), -95% (active).
Take `O=C(CSc1nc2sc3c(c2c(=O)n1-c1ccc(Cl)cc1)CCCC3)N/N=C/C=C/c1ccccc1`: the growth was -81.6% (active).
`O=C(NN1C(=O)/C(=C/C=C/c2ccc([N+](=O)[O-])o2)SC1=S)c1ccc([N+](=O)[O-])cc1`: the growth was -79.3% (active).
The figure for `Fc1ccc(F)c(CNc2nc(SCCN3CCOCC3)nc3c2cnn3CC(Cl)c2ccc(Br)cc2)c1` (stereo not given) is -22.9% (active); for `Clc1ccc(-c2nc3c4c(-c5ccccc5)c(-c5ccccc5)n(Cc5ccccc5)c4ncn3n2)cc1` it is -40.4% (active).
The figure for `COc1ccc(NC(=O)Cn2c(/C=C/c3cccc(Br)c3)nc3ccccc3c2=O)cc1` is 77.6% (inactive); for `Nc1nn2c(-c3cc4cc(Br)ccc4oc3=O)ccnc2c1N=Nc1ccc(S(N)(=O)=O)cc1` it is 64.7% (inactive).
The figure for `COc1ccc(C2=Nc3c(N)nc(N)nc3NC(c3ccc(Oc4nc(Nc5ccc(F)cc5)nc(N(C)C)n4)c(OC)c3)C2)cc1` (stereo not given) is 8.9% (active); for `CN(C)c1nc(NCCNS(=O)(=O)c2ccc(C(=O)/C=C/c3ccccc3)cc2)nc(N2CCOCC2)n1` it is 52.1% (inactive); for `N#Cc1c(-c2ccc(F)cc2)nc(SCc2ccccc2)nc1N1CCNCC1` it is -64.3% (active).
As for `CC(C)CN1C(=O)/C(=C\C(=O)c2cc3ccccc3oc2=O)c2ccccc21`, the growth is 32.6% (inactive).
The figure for `CN(C)c1nc(NCCNS(=O)(=O)c2ccc(C(=O)/C=C/c3ccc(C(F)(F)F)cc3)cc2)nc(N2CCOCC2)n1` is -96.1% (active); for `COc1ccc2[nH]cc(-c3cc4nc(-c5cn(C)c6ncc(Br)cc56)cc(N)n4n3)c2c1` it is -83.1% (active).
On to `COc1ccc2[nH]cc(-c3cc(N)n4nc(-c5c[nH]c6ccccc56)cc4n3)c2c1`, for which the growth is -67.8% (active).
Regarding `COc1ccc(C2=NN(C(=O)[C@H]3[C@@H](c4ccco4)c4sc(=O)[nH]c4S[C@@H]3C)C(c3ccc4ccccc4c3)C2)cc1` (stereo not given in full), the growth is -14.6% (active).
For `CCCCCCCCc1ccc(C(=O)Nc2ccc(C)cc2C(=O)O)cc1`, the growth was 70.5% (inactive).
For `N/C(=N\c1nc2ccccc2s1)NC(=O)Nc1ccccc1[N+](=O)[O-]`, the growth was -0.807% (active).
With `COc1ccc(C(=O)/C=C/c2ccc3c(c2)OCCO3)cc1S(N)(=O)=O`, the growth was 80.7% (inactive).
The figure for `COc1ccc(/C=C/c2nc3ccccc3c(=O)n2CC(=O)Nc2ccccc2)cc1` is 55.7% (inactive).
Take `O=C(NC(=S)N1CCN(c2ncnc3c2cnn3-c2ccccc2)CC1)c1ccc(Br)cc1`: the growth is 78% (inactive).
The figure for `COC(=O)c1cc(C(C)=O)n2c3ccccc3c3ccccc3c12` is 65.8% (inactive); for `N#CC1=C(c2ccco2)Nc2c(c(-c3ccccc3)nn2-c2ccccc2)C12C(=O)Nc1ccc(Br)cc12` (stereo not given) it is 66.6% (inactive).
The figure for `O=CNc1cccc(-n2cnc3cc(-c4ccc(O)cc4)ccc32)c1` is 19.5% (inactive); for `O=C1CC(c2ccc(I)cc2)OC2C=Cc3ccccc3C12` (stereo not given) it is 123% (inactive).
`CCOC(=O)/C(F)=C/C1CC1CCc1ccc(OCC)cc1` (stereo not given): the growth was 71.6% (inactive).
In the case of `Nc1cccc(-n2c(COc3ccc(I)cc3)nc3ccccc32)c1` it was 72.2% (inactive) and 102% (inactive); in that of `COc1nc(N)ncc1-c1ccc2ncnc(N3CCc4cc(F)c(Cl)cc43)c2c1`, -24.9% (active).
For `CC1=C(C)C(=O)C(N2CCSCC2)=CC1=O`, the growth was 60.4% (inactive).
The figure for `N#Cc1cc(-c2ccc3ncnc(N4CCc5cc(F)c(Cl)cc54)c3c2)cnc1N` is -14.7% (active).
Take `COc1ccc(N=Nc2c(N)nn3c(N)c(C#N)c(-c4ccc(C)cc4)nc23)cc1`: the growth is 32.4% (inactive).
The figure for `CN1C(=O)C2(C(C#N)=C(c3ccc(Cl)cc3)Nc3c2c(-c2ccccc2)nn3-c2ccccc2)c2ccccc21` (stereo not given) is 95.4% (inactive); for `CS(=O)(=O)Nc1cccc(-n2cnc3cc(-c4ccc(O)cc4)ccc32)c1` it is 6.92% (active); for `Oc1ccc(Cl)c(Nc2ncnc3c2cnn3CC(Cl)c2ccc(Br)cc2)c1` (stereo not given) it is 26.2% (inactive).
The figure for `O=C(CSc1nnc(-c2ccc(-c3nc4ccc(Cl)cc4[nH]3)cc2)o1)Nc1ccc(Cl)cc1` is 72.4% (inactive); for `CC1=C(C)C(=O)C(NCCN2CCOCC2)=C(Br)C1=O` it is -96.2% (active).
With `Cn1cc(-c2cc(N)n3nc(-c4c[nH]c5ccccc45)cc3n2)c2cc(Cl)ccc21`, the growth is -83.2% (active).
